Screening results (PubChem)
A selection: hits, their analogues and other compounds. The true share with any hit is near 6.2%.
KB-V1 MDR tox: kills drug-selected multidrug resistant KB-V1 cells; KB-V1 MDR cells viability, CellTiter-Glo, 72 h; Potency, µM (highest dose often 46.1 µM), hits mostly cytotoxic; 3.4% of 400,000 active; AID 1347076; also: % is scaled to controls: 0 for no effect and ±100 for the full control effect; nearly all actives have a fitted effect of over 60% in size
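Compound-treated KB-V1 multidrug-resistant cells, 72 h, 37 degrees C; viability by CellTiter-Glo. Fitted qHTS curves give the values.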
S2 tox: reduces viability in counter-screen for ATXN expression inhibitors; S2 cells (HEK-293 line with an ATXN2-luciferase reporter) viability, CellTiter-Fluor protease fluorescence, 24 h; Potency, µM (highest dose often 56.7 µM), most hits filed as cytotoxic; 0.49% of 400,000 active; also: nearly all actives have a fitted effect of over 40% in size
ATXN2 expr inh: inhibitors of ATXN2 expression; HEK-293 ATXN2-luciferase reporter, luminescence, 24 h; 0.72% of 360,000 active; Potency, µM (highest dose often 57 µM), inactives show top-dose activity change, negative = inhibition, usual class: inhibitors; also: % is scaled to controls: 0 for no effect and ±100 for the full control effect; nearly all actives have a fitted effect of over 55% in size
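ATXN2-luciferase reporter cells (luciferase flanked by upstream and downstream ATXN2 gene portions) were treated 24 h at 37 °C with compounds at up to 57 uM. SteadyGlo luminescence gave expression; GF-AFC fluorescence gave viability.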
HT1080 IDH1KD tx: toxicity to HT-1080 IDH1 knockdown cells (counter line); 2% of 360,000 active; HT-1080 IDH1 knockdown viability, ATP luminescence, 48 h; Potency, µM (highest dose often 46.1 µM), for the others: at the highest dose activity, negative = toxicity, most hits filed as cytotoxic;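 also: 0% = DMSO wells and -100% = cell-free medium wells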
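Luminescent ATP read-out (CellTiter-Glo, 10 min at room temperature) after 48 h compound exposure at 37 °C gave viability of IDH1-knockdown HT-1080 cells. Activity was normalised to DMSO and cell-free wells, then fitted as concentration-response curves.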
HT1080-NT tox: kills 2HG-producing HT-1080-NT fibrosarcoma cells. HT-1080-NT fibrosarcoma viability, CellTiter-Glo ATP luminescence, 48 h. Potency, µM (doses to about 46.1 µM), inactives show at the highest dose activity, negative = less viability, actives largely listed as cytotoxic. 1.6% of 360,000 active;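 also: NT is the 2HG producing partner of a matched IDH1 knockdown line; 0% = DMSO-treated cells and -100% = media-only wells without cells; nearly all actives have a fitted effect of over 55% in size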
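Viability of the 2HG-overproducing fibrosarcoma line after 48 hours of compound exposure at 37 degrees C was determined by luminescence with CellTiter-Glo, and concentration-effect curves were then fitted and categorized.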
KB-3-1 tox: kills parental KB-3-1 adenocarcinoma cells. KB-3-1 viability, CellTiter-Glo ATP luminescence, 72 h. Potency, µM (series often up to 46.1 µM), most hits filed as cytotoxic. 1.4% of 400,000 active. AID 1347075; also: % is scaled to controls: 0 for no effect and ±100 for the full control effect; nearly all actives have a fitted effect of over 60% in size
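Parental KB-3-1 viability, qHTS format: 72 h compound exposure, 37 °C; CellTiter-Glo; media-only wells and DMSO plates as controls; concentration-effect fits on corrected data.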
Active calls of the source: *; i = inactive; ? = inconclusive; · = not tested or not shown; ! = not confirmed by another sample; [ ] = remark or other dose. Calls follow the shape of the dose curve; as a rule, active = well fitted curve in the direction sought with a large enough effect; inconclusive = small, poorly fitted or top-dose-only effect, or another doubt; inactive = no such curve, though single readings can be large; an effect the other way counts as inactive or inconclusive. Potency is read from the fitted curve at half-maximal effect.

SMILES | KB-V1 MDR tox | S2 tox | ATXN2 expr inh | HT1080 IDH1KD tx | HT1080-NT tox | KB-3-1 tox
CC(C)C(OC(=O)CN1C(=O)COc2ccccc21)C(=O)NC1CCCC1 (centres undefined) | 6.5µM* | i | -4% | 2% | 15% | i
COC(=O)Nc1nc2ccc(SC(C)C)cc2[nH]1 | 1µM* | ? | 10% | 1.3µM* | ? | 1.5µM*
C=CCNC(=S)N/N=C(\C)c1ccc(OC)cc1 | i | i | -25% | 2% | 5% | i
FC(F)Sc1ccc(-n2cc(-c3ccccc3)[n+]3c2CCC3)cc1 | i | i | -7% | -25% | -2% | 15µM*
Cc1nc2c3cc(Cl)ccc3n(CCN3CCOCC3)c2s1 | ? | i | -37% | 21µM* | 23µM* | ?
Cc1ccc(C)c(S(=O)(=O)c2nnn3c2nc(NCc2ccc4c(c2)OCO4)c2sccc23)c1 | i | · | · | · | · | i
O=C(Nc1nnc(-c2ccncc2)s1)Oc1ccc2ccccc2c1 | i | · | · | · | · | ?
COc1cccc(N2CCN(C(=O)Cn3cnc4onc(-c5ccc(F)cc5)c4c3=O)CC2)c1 | i | i | -31% | · | · | i
CC(=O)Nc1ccccc1-c1nc(CNC(=O)c2ccc(-n3cccn3)cc2)c(C)o1 | · | i | · | · | · | ·
Cc1ccc(NC(=O)Cn2c(=O)n(CCC(=O)N3CCc4ccccc4C3)c(=O)c3ccccc32)cc1 | i | i | 13% | · | · | i
CC(=O)c1c(C)[nH]c(C(=O)OCC(=O)Nc2ccc(Cl)cc2[N+](=O)[O-])c1C | ? | i | -16% | -27% | 18µM* | i
COc1ccc(C(=O)c2ccc(OC)c(OC)c2)cc1 | i | i | 4% | 6% | 8% | i
CC(C)C[C@@H](N)[C@H](O)C(=O)N[C@H](C(=O)N[C@H](C(=O)N[C@@H](CC(=O)O)C(=O)O)C(C)C)C(C)C | · | · | -11% | · | · | ·
O=C(Nc1ccc2ccccc2c1)c1ccccc1O | ? | i | ? | 23µM* | 15µM* | ?
O=C(NCCCN1CCOCC1)c1ccc(Sc2ccc(F)cc2)c([N+](=O)[O-])c1 | 23µM* | i | 3% | 2% | 3% | i
COc1ccc(CN(C(C)=O)c2cccc(C)c2C)cc1 | ? | ? | -23% | ? | 16µM* | ?
N=C1C(c2nc(-c3ccc(Cl)cc3)cs2)=C(O)CN1CCCN1CCOCC1 | i | i | -5% | ? | 23µM* | i
Cc1cccc(NC(=O)c2ccccc2NC(=O)C2CCCCC2)c1C | 18µM* | i | -1% | 18% | -1% | i
C(=C\c1ccccc1)/CN1CCN(C(c2ccnc3ccccc23)c2nnnn2C2CCCC2)CC1 (centres undefined) | 15µM* | ? | -26% | ? | -29% | i
COc1ccc(C)cc1N(C(=O)COc1ccccc1)c1nc2ccccc2s1 | 21µM* | i | 28% | -10% | 2% | i
COc1cc(C#Cc2c(-c3cncn3C)n(C)c3ccc(-c4cnc(N5CCOCC5)nc4)cc23)cc(OC)c1 | i | i | ? | -5% | -10% | i
COc1ccc2c(CNC3CCCCCC3)c(C(=O)O)n(Cc3ccc(C)cc3)c2c1 | i | ? | -28% | · | · | i
Cc1[nH]c2ccccc2c1C(=O)Cn1c(=O)oc2ccccc21 | 16µM* | ? | -13% | ? | -3% | i
Cc1ccc(S(=O)(=O)N(C)CCCN(C)c2nc(-c3cccs3)nc3ccccc23)cc1 | · | · | · | -3% | 0% | ·
CN(C)c1cc[n+](Cc2c(Cl)cccc2Cl)cc1 | i | i | -25% | ? | -19% | 7.3µM*
SMILES | KB-V1 MDR tox | S2 tox | ATXN2 expr inh | HT1080 IDH1KD tx | HT1080-NT tox | KB-3-1 tox
O=C(CCl)Nc1ccc(-c2ccccc2)cc1 | ? | 10µM* | · | 9.2µM* | 4.6µM* | ?
C=CCN(c1ccccc1OC)S(=O)(=O)c1cccc(C(=O)OCC(=O)c2c(N)n(C)c(=O)n(C)c2=O)c1 | 8.2µM* | ? | -20% | -1% | -6% | ?
CCN1CCN(Cc2ccc(NC(=O)c3cc(NC(=O)c4nccnc4N)cc(OC)c3)cc2C(F)(F)F)CC1 | i | ? | ? | -5% | -21% | i
C=CC[C@@H](CC(=O)N[C@H](CO)Cc1ccccc1)C(=O)N[C@H](COC(=O)[C@@H](CC=C)Cc1ccc(F)cc1)C(C)(C)C | i | ? | ? | -22% | ? | 21µM*
Cc1nc2nc(C)c(NS(=O)(=O)c3ccc(F)cc3)c(=O)n2[nH]1 | i | i | 12% | · | · | i
CCOC(=O)c1sc2cccc(F)c2c1S(=O)(=O)NCc1ccccc1Cl | i | i | -6% | · | · | i
COc1cc(=O)n2c(c1C(=O)N(C)Cc1nonc1C)CCN(C(=O)c1cccc(C)c1C)CC2 | · | i | · | · | · | ·
CNc1c(Br)cc(C=O)cc1Br | i | · | · | · | · | i
COCc1cc(C)nc(OCC(=O)N/N=C/c2ccccc2O)c1C#N | i | i | -18%[11.3 µM] | 18µM* | ? | i
O=C(Nc1c(Cl)cc(Cl)cc1C(=O)NCc1cccnc1)c1ccc(Cl)cc1Cl | i | i | -11% | -5% | -4% | ?
COc1ccc(NC(=O)C(NS(=O)(=O)c2ccc3c(c2)CCCC(=O)N3)C(C)C)c(OC)c1 (centres undefined) | i | i | 6% | · | · | i
O=C1NC(Cc2ccccc2)c2nc3ccccc3c(=O)n2-c2cc3ccccc3cc21 (centres undefined) | ? | ? | ? | 9.2µM* | ? | 13µM*
COc1ccc(C2=CC(c3ccc(C)cc3)n3nnnc3N2)cc1 (centres undefined) | ? | · | -16% | ? | ? | i
Cc1ccc(CCNC(=O)c2ccc(CS(=O)(=O)Cc3ccccc3F)o2)cc1 | 5.8µM*! | ? | -13% | -5% | -7% | i
O=C(CCl)Nc1ccc(N2CCCCCC2)cc1 | i | ? | ? | 18µM* | 23µM* | ?
Cc1ccc(-n2nc(C(=O)c3ccccc3)n3c(=O)c(Cc4ccccc4)nnc23)cc1 | 16µM* | i | -12% | -3% | -3% | i
Cc1cc(C)c(C(=O)/C=C/c2cccs2)c(=O)[nH]1 | ? | i | -9% | -9% | -1% | i
